Our source for the growth inhibition values is PubChem BioAssay (NCI).

The panel holds about 79,000 compounds, 15% with a hit somewhere; the sample as a whole holds those more often. Unmarked numbers belong to inactive results. The source made the active and inactive calls. No stated cut-off is given here; in the data, active means growth inhibition above about 70%; inactive means the rest.

A short description of assay [1]: NCI Yeast Anticancer Drug Screen. Data for the rad50 strain (AID 155).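 Further: 0% = growth of vehicle-only cultures of the same strain.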 The conditions noted are these: S. cerevisiae rad50 strain growth inhibition, stronger effect = higher value. In outline: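 Genetically altered yeast (DNA repair pathway); compound treatment; growth inhibition vs vehicle ctrl.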
The nature of assay [2]: NCI Yeast Anticancer Drug Screen. Data for the mec2-1 strain (AID 157). The conditions noted are these: S. cerevisiae mec2-1 strain, stronger effect = higher value. Summed up: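 Readout is yeast growth inhibition, normalised to vehicle-treated controls, in the mec2-1 strain exposed to compound.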
A short description of assay [3]: NCI Yeast Anticancer Drug Screen. Data for the sgs1 mgt1 strain (AID 161).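 Further: 0% = growth of cultures given vehicle only.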 The conditions noted are these: S. cerevisiae sgs1 mgt1 strain, stronger effect = higher value. In outline: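 This yeast growth screen uses a strain with defined DNA-repair lesions; compound-treated growth is compared with vehicle-treated growth.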
Assay [4] is described as follows: NCI Yeast Anticancer Drug Screen. Data for the cln2 rad14 strain (AID 165).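 Further: 0% = growth equal to vehicle treated cultures.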 The conditions noted are these: S. cerevisiae cln2 rad14 strain, stronger effect = higher value. In outline: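 Relative to vehicle controls, growth inhibition of compound-treated cln2 rad14 yeast was recorded.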
Assay [5] in a line: NCI Yeast Anticancer Drug Screen. Data for the bub3 strain (AID 167). The conditions noted are these: S. cerevisiae bub3 mutant strain, stronger effect = higher value. Summed up:
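Yeast carrying a defined mutation is treated with each compound, and growth is compared with that of vehicle-exposed cells to give inhibition.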

The nature of assay [6]: NCI Yeast Anticancer Drug Screen. Data for the mlh1 rad18 strain (AID 175). The conditions noted are these: S. cerevisiae mlh1 rad18 strain growth inhibition, stronger effect = higher value. In outline:
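Test agents were incubated with a yeast strain of defined genotype (DNA damage repair defect). Inhibition of growth was derived by comparison with vehicle-exposed cultures.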

[7] abbreviates: at 5.0 µM (retest, dose inferred, filed as 0.5).
[8] abbreviates: at 50.0 µM (retest, dose inferred, filed as 5.0).

`CC(=O)OCc1c2ccccc2c(C)c2c1cc(F)c1ccccc12`: the growth inhibition in assay [1] (setting [7]) was 35%; in assay [1] (setting [8]), 87% (active); in assay [1] (at 50.0 µM) it was 98.2% (active); in assay [2] (setting [7]), 25%; in assay [2] (setting [8]) it was 89% (active); in assay [2] (at 50.0 µM), 98.8% (active). Also, the growth inhibition in assay [3] (setting [7]) was 52%; in assay [3] (setting [8]), 90% (active); in assay [3] (at 50.0 µM), 98.1% (active); in assay [4] (setting [7]), 14%; in assay [4] (setting [8]), 85% (active); in assay [4] (at 50.0 µM) it was 98.2% (active). For the same compound, the growth inhibition is 15% in assay [5] (setting [7]); 86% (active) in assay [5] (setting [8]); 98.5% (active) in assay [5] (at 50.0 µM); 40% in assay [6] (setting [7]); 88% (active) in assay [6] (setting [8]); 98.2% (active) in assay [6] (at 50.0 µM).

For the compound `O=C(CBr)C1(Br)CCN(Cc2ccccc2)CC1`, the growth inhibition in assay [1] (setting [7]) was 19%; in assay [1] (setting [8]), 99% (active); in assay [1] (at 50.0 µM), 99.3% (active); in assay [2] (setting [7]), 17%; in assay [2] (setting [8]), 99% (active); in assay [2] (at 50.0 µM), 99.8% (active). The growth inhibition in assay [3] (setting [7]) was 22%; in assay [3] (setting [8]), 99% (active); in assay [3] (at 50.0 µM) it was 99.6% (active); in assay [4] (setting [7]) it was 8%; in assay [4] (setting [8]) it was 99% (active); in assay [4] (at 50.0 µM), 97.6% (active). The growth inhibition in assay [5] (setting [7]) is 6%; in assay [5] (setting [8]), 99% (active); in assay [5] (at 50.0 µM) it was 99.5% (active); in assay [6] (setting [7]), 30%; in assay [6] (setting [8]) it was 99% (active); in assay [6] (at 50.0 µM) it was 99.6% (active).

In the case of `Cc1scnc1C(C#N)(c1ccccc1)c1ccccc1`, the growth inhibition in assay [1] (setting [7]) was 9%; in assay [1] (setting [8]) it was 97% (active); in assay [1] (at 50.0 µM) it was 98.5% (active); in assay [2] (setting [7]), 4%; in assay [2] (setting [8]), 98% (active); in assay [2] (at 50.0 µM), 98.5% (active). The growth inhibition in assay [3] (setting [7]) was 4%; in assay [3] (setting [8]), 98% (active); in assay [3] (at 50.0 µM) it was 98.7% (active); in assay [4] (setting [7]) it was 8%; in assay [4] (setting [8]), 98% (active); in assay [4] (at 50.0 µM), 98.5% (active). Besides, the growth inhibition was 9% in assay [5] (setting [7]); 97% (active) in assay [5] (setting [8]); 98.8% (active) in assay [5] (at 50.0 µM); 7% in assay [6] (setting [7]); 97% (active) in assay [6] (setting [8]); 98.5% (active) in assay [6] (at 50.0 µM).

Take `CNC(=S)/N=c1/sc([N+](=O)[O-])c(C)n1C`: the growth inhibition was -26% in assay [1] (setting [7]); -4% in assay [1] (setting [8]); 65.5% in assay [1] (at 50.0 µM); -6% in assay [2] (setting [7]); 0% in assay [2] (setting [8]); 12.5% in assay [2] (at 50.0 µM). Besides, the growth inhibition is -7% in assay [3] (setting [7]); 7% in assay [3] (setting [8]); 67.7% in assay [3] (at 50.0 µM); -33% in assay [4] (setting [7]); -14% in assay [4] (setting [8]); -1.95% in assay [4] (at 50.0 µM). The growth inhibition was -4% in assay [5] (setting [7]); 5% in assay [5] (setting [8]); 44.9% in assay [5] (at 50.0 µM); -20% in assay [6] (setting [7]); -12% in assay [6] (setting [8]); 54.8% in assay [6] (at 50.0 µM).

In the case of `Cc1coc(C)c1C(=S)Nc1ccc(Cl)c(C(=O)OC(C)C)c1`, the growth inhibition in assay [1] (setting [7]) was 6%; in assay [1] (setting [8]), 81% (active); in assay [1] (at 50.0 µM) it was 84% (active); in assay [2] (setting [7]), -8%; in assay [2] (setting [8]) it was 77% (active); in assay [2] (at 50.0 µM), 82.5% (active). Moreover, the growth inhibition is -3% in assay [3] (setting [7]); 81% (active) in assay [3] (setting [8]); 85.2% (active) in assay [3] (at 50.0 µM); 20% in assay [4] (setting [7]); 88% (active) in assay [4] (setting [8]); 81.8% (active) in assay [4] (at 50.0 µM). The growth inhibition in assay [5] (setting [7]) is -15%; in assay [5] (setting [8]) it was 87% (active); in assay [5] (at 50.0 µM) it was 82.9% (active); in assay [6] (setting [7]) it was -9%; in assay [6] (setting [8]), 86% (active); in assay [6] (at 50.0 µM), 81.6% (active).

In the case of `Cc1csc(N)[n+]1CCC(=O)[O-]`, the growth inhibition in assay [1] (setting [7]) was -1%; in assay [1] (setting [8]) it was -3%; in assay [1] (at 50.0 µM), -3.95%; in assay [2] (setting [7]) it was -1%; in assay [2] (setting [8]), -2%; in assay [2] (at 50.0 µM), -23.1%. The growth inhibition was -1% in assay [3] (setting [7]); -2% in assay [3] (setting [8]); -2.8% in assay [3] (at 50.0 µM); -3% in assay [4] (setting [7]); 3% in assay [4] (setting [8]); 31.5% in assay [4] (at 50.0 µM). The growth inhibition was -1% in assay [5] (setting [7]); 1% in assay [5] (setting [8]); -14.6% in assay [5] (at 50.0 µM); 0% in assay [6] (setting [7]); -3% in assay [6] (setting [8]); -24.5% in assay [6] (at 50.0 µM).

On to `NNC(=S)Nc1ccccc1`, for which the growth inhibition in assay [1] (setting [7]) is 3%; in assay [1] (setting [8]) it was 5%; in assay [1] (at 50.0 µM) it was -7.25%; in assay [2] (setting [7]), -3%; in assay [2] (setting [8]), 1%; in assay [2] (at 50.0 µM) it was 79.9% (active). In addition, the growth inhibition in assay [3] (setting [7]) was -1%; in assay [3] (setting [8]), 1%; in assay [3] (at 50.0 µM), -14.6%; in assay [4] (setting [7]), 5%; in assay [4] (setting [8]) it was -4%; in assay [4] (at 50.0 µM), -28.9%. In addition, the growth inhibition in assay [5] (setting [7]) was 1%; in assay [5] (setting [8]), -1%; in assay [5] (at 50.0 µM), 2.2%; in assay [6] (setting [7]), -1%; in assay [6] (setting [8]), 10%; in assay [6] (at 50.0 µM), 8.05%.

Consider `CCOC(=O)Nc1cc(NC(C)/C(=N/O)c2ccccc2)c([N+](=O)[O-])c(N)n1` (configuration not stated), for which the growth inhibition is -18% in assay [1] (setting [7]); 97% (active) in assay [1] (setting [8]); 42.6% in assay [1] (at 50.0 µM); -5% in assay [2] (setting [7]); 47% in assay [2] (setting [8]); 59.5% in assay [2] (at 50.0 µM). For the same compound, the growth inhibition in assay [3] (setting [7]) was 1%; in assay [3] (setting [8]), 69%; in assay [3] (at 50.0 µM), 47.5%; in assay [4] (setting [7]) it was -21%; in assay [4] (setting [8]), 98% (active); in assay [4] (at 50.0 µM), 24.9%. Besides, the growth inhibition was -10% in assay [5] (setting [7]); 87% (active) in assay [5] (setting [8]); 62.1% in assay [5] (at 50.0 µM); -5% in assay [6] (setting [7]); 82% (active) in assay [6] (setting [8]); 44.2% in assay [6] (at 50.0 µM).

As for `O=C1C=CC(=O)N1c1ccc(Cl)cc1Br`, the growth inhibition in assay [1] (setting [7]) was 49%; in assay [1] (setting [8]) it was 42%; in assay [1] (at 50.0 µM) it was 93.3% (active); in assay [2] (setting [7]), 40%; in assay [2] (setting [8]), 44%; in assay [2] (at 50.0 µM), 94.3% (active). Besides, the growth inhibition in assay [3] (setting [7]) is 100% (active); in assay [3] (setting [8]), 100% (active); in assay [3] (at 50.0 µM) it was 94.2% (active); in assay [4] (setting [7]), 68%; in assay [4] (setting [8]) it was 100% (active); in assay [4] (at 50.0 µM), 92.4% (active). The growth inhibition was 100% (active) in assay [5] (setting [7]); 99% (active) in assay [5] (setting [8]); 58.4% in assay [5] (at 50.0 µM); 28% in assay [6] (setting [7]); 45% in assay [6] (setting [8]); 92.5% (active) in assay [6] (at 50.0 µM).
